Compound activity from PubChem BioAssay.
An excerpt weighted towards active compounds, which were near 3.1% of everything screened.
PI4K2A inh – blocks human PI4K2A kinase activity; Q9BTU6; purified PI4K2A, ADP-Glo luminescence, 1 h; stronger effect = lower value; activity change, negative = inhibition, % at 76.9 µM; 420,000 tested, 0.13% active; in the data active means activity change below about -50%; inconclusive means mostly about -30% to -49%;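 further: -100% = wells without enzyme as full effect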
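PI4K2A activity was measured by ADP-Glo luminescence: enzyme (4 ug/mL stock) and phosphatidylinositol (1.2 mM stock) in Tris pH 7.5/MgCl2/EGTA/Triton X-100 buffer were reacted with ATP (300 microM stock) for one hour at ambient temperature.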
GLS inhibitor – blocks human kidney-isoform glutaminase activity. GLS enzymatic activity, qHTS titration. Potency, µM (series often up to 45.5 µM), for the others: top-dose activity change, negative = inhibition, actives largely listed as inhibitors. 410,000 tested, 0.21% active. AID 624170; further: potency means the concentration at half of the fitted maximal effect
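Compounds were pin-transferred onto hKGA, after which L-glutamine (1 mM solution) and a detection mix of glutamate oxidase, HRP and Amplex Red were added. Initial and 30 min RT fluorescence reads were collected.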
PLK1 PBD block – inhibitors of human PLK1 polo-box domain binding; AID 720504; Plk1 PBD binding of FITC phosphopeptide, fluorescence polarization; Potency, µM, without a hit: max response, negative = inhibition, actives largely listed as inhibitors; 360,000 tested, 2.8% active; P53350; further: potency means the concentration at half of the fitted maximal effect; series mostly up to about 57 µM; nearly all actives have a fitted effect of over 65% in size
Target sequence (P53350 whole entry, looked up, the tested form may be a part): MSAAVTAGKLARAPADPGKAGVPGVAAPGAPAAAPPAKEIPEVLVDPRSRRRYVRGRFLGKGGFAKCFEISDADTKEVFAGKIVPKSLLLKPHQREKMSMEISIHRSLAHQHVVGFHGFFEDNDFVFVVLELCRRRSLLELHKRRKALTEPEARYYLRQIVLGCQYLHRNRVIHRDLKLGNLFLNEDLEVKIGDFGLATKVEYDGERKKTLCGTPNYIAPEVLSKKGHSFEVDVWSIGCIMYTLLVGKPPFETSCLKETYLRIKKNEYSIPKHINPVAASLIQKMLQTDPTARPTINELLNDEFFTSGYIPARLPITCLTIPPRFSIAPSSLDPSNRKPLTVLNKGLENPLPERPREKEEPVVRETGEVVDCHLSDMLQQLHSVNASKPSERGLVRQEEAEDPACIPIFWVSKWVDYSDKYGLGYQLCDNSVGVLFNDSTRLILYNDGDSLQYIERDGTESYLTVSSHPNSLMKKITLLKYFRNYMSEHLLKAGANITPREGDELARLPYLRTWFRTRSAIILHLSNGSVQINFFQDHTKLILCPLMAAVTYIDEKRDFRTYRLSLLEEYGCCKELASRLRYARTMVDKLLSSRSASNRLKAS
GCN5L2 inh – inhibitors of human GCN5L2 histone acetyltransferase; Potency, µM (top dose mostly 58.9 µM), without a hit: top-dose activity change, negative = inhibition, hits mostly inhibitors; 390,000 tested, 0.21% active; Q92830; GCN5L2 HAT assay, ThioGlo1 CoA-SH fluorescence; further: potency means the concentration at half of the fitted maximal effect
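GCN5L2 (20nM final) in 50mM HEPES, 0.1mM EDTA pH 7.5, 0.01% Tween-20 was preincubated 15 min at room temperature with compound, then given ThioGlo1 (50uM), H3(1-25) peptide (75uM) and acetyl-CoA (70uM); CoA-thiol fluorescence (Ex340/Em540) was read at 0 and 20 min.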
VDR inhibitor – inhibitors of human vitamin D receptor; P11473; VDR-SRC2-3 peptide fluorescence polarization, 2 h; Potency, µM, for the others: max response, negative = inhibition, most hits filed as inhibitors; 400,000 tested, 0.93% active; further: potency means the concentration at half of the fitted maximal effect
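Compounds are added to VDR with labelled SRC2-3 coactivator peptide and held 2 h at room temperature. Inhibition of the VDR–peptide interaction is then read as a change in fluorescence polarization.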
Starred values were filed as active, the others as inactive; ? = inconclusive; . = not tested or not shown. Unless noted, the call rests on the fitted dose curve; in most records, active means well fitted curve in the direction sought with a large enough effect; inconclusive means small, poorly fitted or top-dose-only effect, or another doubt; inactive means no such curve, though single readings can be large; an effect the other way counts as inactive or inconclusive. Unless noted, on the % scale 0 is the no-effect control and ±100 the full control effect.

SMILES	PI4K2A inh	GLS inhibitor	PLK1 PBD block	GCN5L2 inh	VDR inhibitor
NNC(=O)CN1C(c2ccccc2Br)=Nc2ccc(Br)cc2C1c1ccccc1 (stereo unspecified)	-10	44%	-10%	-11%	71µM*
COC(=O)[C@]12C[C@H](CC(=O)N3CCN(C(=O)c4ccco4)CC3)C(=O)N(Cc3ccco3)C1=C[C@H](C(C)C)O[C@@H]2C1CC1	1	.	.	.	.
c1ccc(CSc2nc3ncccc3[nH]2)cc1	-9	-1%	.	2%	-1%
NC(=O)CC(NC(=S)NCc1ccccc1)C(=O)O (stereo unspecified)	-1	2%	21µM*	83%	-6%
Cn1nc(Oc2ncc(C(F)(F)F)cc2Cl)cc1C(F)(F)F	2	8%	27µM*	-5%	-26%
Cc1oc(-c2ccc(Cl)cc2)nc1CN1CCCC(C(=O)NC2CC2)C1 (stereo unspecified)	-2	10%	21µM*	1%	?
Cc1nn(-c2ccccc2)c2nc(-c3ccco3)cc(C(=O)O)c12	-23	7.1µM*	?	-20%	1%
CCSc1ncc(/C=N/Nc2ccccc2)n1C	6	-28%	7.5µM*	3%	-13%
O=C1c2ccccc2-n2c1nc1ccccc1c2=O	-7	-3%	-3%	43%	-11%
Oc1ccccc1-c1nnc(COc2ccc(Cl)cc2Cl)o1	2	25%	27µM*	-1%	79µM*
O=C(c1ccc2c(=O)n(Cc3ccccc3Cl)c(=S)[nH]c2c1)N1CCCC1	1	-12%	-3%	-1%	-22%
CC1CCN(c2ccc(C(=O)O)cc2NS(=O)(=O)c2ccc(F)cc2)CC1	3	.	.	.	.
CC1CC(C)(C)N2C(=O)C3(Nc4ccccc4S3)c3cccc1c32 (stereo unspecified)	4	14%	-26%	-18%	5%
COc1ccc(OC)c(-c2noc(N3CCN(c4ccc(C(C)=O)cc4)CC3)n2)c1	-3	-2%	.	-19%	5%
CCN(c1ccccc1)S(=O)(=O)c1nnc(NC(=O)c2ccccc2)s1	-2	4%	.	-8%	-2%
S=c1[nH]cnc2sc(Nc3ccccc3)nc12	-9	-3%	-28%	-1%	71µM*
COC(=O)CSc1nnc(-c2ccc(NS(=O)(=O)c3ccc(C)c(C)c3)cc2)o1	-2	.	.	.	.
O=C(O)CN1C(=O)/C(=C\c2cc([N+](=O)[O-])ccc2OCc2ccccc2Cl)SC1=S	-1	?	27µM*	?	?
Oc1cc2ccccc2cc1-c1n[nH]c(=S)o1	-12	23%	12µM*	-5%	?
Cc1ccn2cc(-c3cnoc3C)nc2c1	-11	33%	27µM*	0%	-13%
Cc1ccccc1-c1ccc2ncnc(N(C)Cc3ccco3)c2c1	.	.	.	-24%	32µM*
CC(=O)NCCCC[C@H](NC(=O)OC(C)(C)C)C(=O)Nc1ccc2c(C(F)(F)F)cc(=O)oc2c1	.	.	.	?	-1%
CCCOc1ccc(-c2nonc2NC(=O)c2ccco2)cc1OCCC	-4	-23%	.	-13%	4%
NC(=O)CCC(NS(=O)(=O)c1ccc(Cl)cc1)C(=O)NCC1CCCCC1 (stereo unspecified)	5	-7%	11µM*	-4%	?
COCCN(CCOC)C(=O)c1cc2c(=O)n3ccccc3nc2s1	-3	3%	-11%	18µM*	15%
SMILES	PI4K2A inh	GLS inhibitor	PLK1 PBD block	GCN5L2 inh	VDR inhibitor
Cc1oncc1-c1cn2ccccc2n1	5	5%	-4%	-3%	10%
Cc1c(Cl)cccc1NC(=O)c1ccc2c(c1)nnn2C1CCCC1	-2	2%	.	-4%	2%
COc1ccc(-n2c(SC)nc(O)c(Cc3ccccc3)c2=O)cc1	5	-2%	-23%	-14%	-13%
CCCC[C@@H]1C=C(C(=O)O)[C@H](c2ccc(CC)cc2)N1S(=O)(=O)c1ccc(C)cc1	-1	9%	-26%	-4%	-12%
CC(=O)c1ccc(NC(=O)CNCC(c2ccccc2)N(C)C)cc1 (stereo unspecified)	1	-19%	19µM*	-7%	?
O=C1CCCC2=C1C(c1cn(-c3ccccc3)nc1-c1cccs1)c1c([nH]c(=O)[nH]c1=O)N2 (stereo unspecified)	1	0%	24µM*	-7%	2%
CCOC(=O)c1sc2nc(C)nc(N3CCN(S(=O)(=O)c4ccccc4)CC3)c2c1C	0	11%	24µM*	-15%	-8%
O=C(OCc1cn(Cc2cccc(F)c2)nn1)N1CCOCC1	-1	.	.	.	.
O=C(/C=C/c1ccc([N+](=O)[O-])cc1)NCCc1ccccc1	-2	2%	17µM*	-7%	?
Cn1c(=O)n(Cc2ccccc2)c(=O)c2c1nc1n2CCCN1Cc1ccccc1	6	-8%	-7%	-4%	6%
COc1ccc(Cl)cc1NC(=O)CCCS(=O)(=O)c1nc(-c2ccc(OC)c(OC)c2)cc(C(F)(F)F)n1	9	-11%	.	-8%	?
CCC(C(=O)O)c1ccccc1 (stereo unspecified)	.	.	.	3%	7%
O=C(c1ccc(NC2=NC3CS(=O)(=O)CC3S2)cc1)N1CCN(c2ccccc2)CC1 (stereo unspecified)	-10	14%	-9%	?	5%
COc1ccccc1OC(=O)c1cc2ccccc2oc1=O	4	-1%	-8%	-1%	4%
O=C(Cc1ccc(-c2ccccc2)cc1)NCCS(=O)(=O)N1CCN(c2ccccc2F)CC1	-3	6%	.	-7%	4%
C=CCOC(=O)N[C@@H](Cc1ccccc1)/C(C(=O)OC)=C(\C)NCc1ccccc1	.	.	.	.	-11%
CCCSc1nc2c(c(=O)[nH]c(=O)n2C)n1Cc1ccc(C)cc1	2	-5%	-9%	3%	14%
COc1ccc(-c2noc(C3CCCN(C(=O)N[C@@H]4C[C@H]4c4ccccc4)C3)n2)cc1 (stereo partly specified)	7	.	.	.	.
Cc1ccc(-n2c(O)c(C=Nc3ccccc3-c3n[nH]c(=S)[nH]c3=O)c3ccccc3c2=O)cc1C	5	11%	30µM*	?	-1%
O=c1c2ccccc2sn1-c1cc(S(=O)(=O)N2CCOCC2)ccc1N1CCCCC1	.	.	.	.	28µM*
CC1CCCCN1c1nnc(N)s1 (stereo unspecified)	0	7%	-12%	0%	25%
COc1cccc([C@@H]2Oc3ccc(Br)cc3C(=O)[C@H]2OC(=O)N[C@H]2CCCc3ccccc32)c1	.	.	.	.	5%
NC(=S)NNc1ccnc2cc(Cl)ccc12	1	6.3µM*	21µM*	-28%	-15%
Cc1nc(CNS(=O)(=O)c2cccc(F)c2)cs1	-1	1%	-7%	1%	-3%
